Drawing on PubChem BioAssay (NCATS), this text covers Potency and outcome for seven compounds.

Test [1] is described as follows: Primary fluorescence-based thiol-reactive (MSTI) qHTS assay for identification of artifact compounds. (AID 1845221).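 Note: thiol-reactive compounds lower the probe fluorescence signal; nearly all actives have a fitted effect of over 65% in size.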 The procedure, abridged: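 Probe: MSTI 4 uM, PBS pH 7.4, 2% DMSO. Incubation 1 h, RT, light-protected. Readout fluorescence 525/598 nm.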
A general note: Quantitative high-throughput screening tests each substance at several concentrations.

Test [2] concerns Nanoluciferase (engineered Oplophorus gracilirostris luciferase). Nature of the test: Primary Nanoluciferase (NLuc) qHTS assay for identification of artifact compounds. (AID 1845222).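 Note: NLuc secreted into diluted conditioned medium of S16 cells.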 The procedure, abridged:
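S16 cell supernatant NLuc, 1:55; cpds qHTS; 15 min RT dark; Nano-Glo substrate 1:100, 5 min; luminescence; Hill fit of % inhibition.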

Test [3] can be described thus: Primary redox qHTS assay for identification of artifact compounds. (AID 1845223). The procedure, abridged:
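Redox-cycling detection via DTT (250 uM final) oxidation coupled to Amplex Red (25 uM)/HRP (250 mU/mL) in HBSS. 15 min preincubation plus 30 min after DTT, room temperature. Ex/Em 525/598 nm; 4-parameter Hill fit against DMSO and 10 uM DA3003.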

Test [4] is described as follows: Quantitative High-Throughput drug screen in 47 multiple myeloma cell lines against the NCATS MIPE library collection: FR4_PLB cell viability assay (AID 1918924; note: potency is the fitted concentration of half-maximal effect; nearly all actives have a fitted effect of over 35% in size). In short, it runs like this:
(§1)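 Steps: seed 500 cells per well; pin-transfer MIPE 4.0 library; incubate 48 h at 37C, 5% CO2, humidified; add CellTiter-Glo, 5 min room temperature; read luminescence.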

Test [5] can be described thus: Quantitative High-Throughput drug screen in 47 multiple myeloma cell lines against the NCATS MIPE library collection: EJM_DSMZ cell viability assay (AID 1918926; note: potency is the fitted concentration of half-maximal effect; nearly all actives have a fitted effect of over 30% in size). The procedure, abridged:
(§2)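 CellTiter-Glo luminescence (ATP) after 48 h compound exposure, 37C/5% CO2; 500 cells/well; MIPE 4.0 approved/investigational drugs pinned in; DMSO = 100%, media only = 0% viability.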

A short description of test [6]: Quantitative High-Throughput drug screen in 47 multiple myeloma cell lines against the NCATS MIPE library collection: AMO1_DSMZ cell viability assay (AID 1918927; note: potency is the fitted concentration of half-maximal effect; nearly all actives have a fitted effect of over 30% in size). In short, it runs like this: as §2
A short description of test [7]: Quantitative High-Throughput drug screen in 47 multiple myeloma cell lines against the NCATS MIPE library collection: ARP1_JJKsccF8 cell viability assay (AID 1918928; note: potency is the fitted concentration of half-maximal effect; nearly all actives have a fitted effect of over 40% in size). The procedure, abridged:
(§3)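 Cell viability inhibition in this qHTS is measured via ATP content (CellTiter-Glo) after 48 h drug exposure at 37 °C. Wells hold 500 cells; DMSO-treated wells define 100% and medium-only wells 0%.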

Test [8] in a line: Quantitative High-Throughput drug screen in 47 multiple myeloma cell lines against the NCATS MIPE library collection: Karpas417_ECACC cell viability assay (AID 1918961). Note: potency is the fitted concentration of half-maximal effect. The settings on record: Karpas417 myeloma viability, CellTiter-Glo ATP luminescence, 48 h; viability (% of DMSO): at 45.8 µM (top of the series). In short, it runs like this: as §2
A general note: Cellular ATP, detected with luciferase, serves as a proxy for viable cell number.

Test [9] can be described thus: Quantitative High-Throughput drug screen in 47 multiple myeloma cell lines against the NCATS MIPE library collection: Delta47_JCRB cell viability assay (AID 1918925; note: potency is the fitted concentration of half-maximal effect; nearly all actives have a fitted effect of over 45% in size). In short, it runs like this:
as §2

Test [10] can be described thus: Quantitative High-Throughput drug screen in 47 multiple myeloma cell lines against the NCATS MIPE library collection: ARD_JJKsccE7 cell viability assay (AID 1918929; note: potency is the fitted concentration of half-maximal effect). The procedure, abridged: as §2
Test [11] is described as follows: Quantitative High-Throughput drug screen in 47 multiple myeloma cell lines against the NCATS MIPE library collection: Karpas620_DSMZ cell viability assay (AID 1918959). Note: potency is the fitted concentration of half-maximal effect; nearly all actives have a fitted effect of over 30% in size. The procedure, abridged:
as §1

Test [12] can be described thus: Quantitative High-Throughput drug screen in 47 multiple myeloma cell lines against the NCATS MIPE library collection: KMM1_JCRB cell viability assay (AID 1918960). Note: nearly all actives have a fitted effect of over 30% in size. Note: potency is the fitted concentration of half-maximal effect. In short, it runs like this: as §3
The nature of test [13]: Quantitative High-Throughput drug screen in 47 multiple myeloma cell lines against the NCATS MIPE library collection: KHM11_PLB cell viability assay (AID 1918962). Note: nearly all actives have a fitted effect of over 35% in size. Note: potency is the fitted concentration of half-maximal effect. In short, it runs like this: as §1
Test [14] is described as follows: Quantitative High-Throughput drug screen in 47 multiple myeloma cell lines against the NCATS MIPE library collection: JIM3_ECACC cell viability assay (AID 1918963; note: potency is the fitted concentration of half-maximal effect; nearly all actives have a fitted effect of over 35% in size). In short, it runs like this:
as §1

Test [15] is described as follows: Quantitative High-Throughput drug screen in 47 multiple myeloma cell lines against the NCATS MIPE library collection: JIM1_ECACC cell viability assay (AID 1918964; note: potency is the fitted concentration of half-maximal effect). In short, it runs like this: as §2
Test [16] is described as follows: Quantitative High-Throughput drug screen in 47 multiple myeloma cell lines against the NCATS MIPE library collection: INA6_PLB cell viability assay (AID 1918965; note: potency is the fitted concentration of half-maximal effect; nearly all actives have a fitted effect of over 55% in size). In short, it runs like this:
as §2

The nature of test [17]: Quantitative High-Throughput drug screen in 47 multiple myeloma cell lines against the NCATS MIPE library collection: H1112_PLB cell viability assay (AID 1918967; note: nearly all actives have a fitted effect of over 30% in size; note: potency is the fitted concentration of half-maximal effect). The procedure, abridged: as §2
Test [18] can be described thus: Quantitative High-Throughput drug screen in 47 multiple myeloma cell lines against the NCATS MIPE library collection: Karpas25_ECACC cell viability assay (AID 1918968; note: nearly all actives have a fitted effect of over 35% in size; note: potency is the fitted concentration of half-maximal effect). In short, it runs like this: as §2
The nature of test [19]: Quantitative High-Throughput drug screen in 47 multiple myeloma cell lines against the NCATS MIPE library collection: KMS27_JCRB cell viability assay (AID 1918970). In short, it runs like this:
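ATP-based viability (CellTiter-Glo luminescence) is measured in cells treated 48 h with approved and investigational drugs at 37 °C. Controls are DMSO-only wells for full viability and media-only wells for none.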

A short description of test [20]: Quantitative High-Throughput drug screen in 47 multiple myeloma cell lines against the NCATS MIPE library collection: JJN3_DSMZ cell viability assay (AID 1918966; note: potency is the fitted concentration of half-maximal effect; nearly all actives have a fitted effect of over 50% in size). In short, it runs like this:
as §2

Results filed as inconclusive are left out. The source made the active and inactive calls. Calls come from the whole dose curve; as a rule, active = well fitted curve in the direction sought with a large enough effect; inconclusive = small, poorly fitted or top-dose-only effect, or another doubt; inactive = no such curve, though single readings can be large; an effect the other way counts as inactive or inconclusive.

Take `CN(C)C1CCN(C(=O)c2ccc(NC(=O)Nc3nc(N4CCOCC4)nc(N4CCOCC4)n3)cc2)CC1`: the Potency entry in test [1] and in [2] was “inactive” each time. Moreover, the compound was called inactive in test [3]. Also, the Potency in test [4] was 0.0093 µM (active); in test [5], 0.166 µM (active); in [6] it was 1.18 µM (active); in [7], 0.0166 µM (active); in test [8] it was 0.0662 µM (active).

Regarding `CNC1CCC(N(Cc2cccc(-c3ccncc3)c2)C(=O)c2sc3c(F)ccc(F)c3c2Cl)CC1` (stereo not given), the Potency result in [1] and in test [2] was “inactive” in each case. The outcome in test [3] was inactive. Besides, the Potency is 14.8 µM (active) in test [4]; 16.6 µM (active) in [9]; 23.5 µM (active) in test [6]; 16.6 µM (active) in [7]; 29.6 µM (active) in test [10]; 16.6 µM (active) in test [11]. Further, the Potency is 18.7 µM (active) in test [12]; 0.469 µM (active) in test [13]; 16.6 µM (active) in [14]; 14.8 µM (active) in test [15]; 8.33 µM (active) in test [16]; 18.7 µM (active) in test [17]. The Potency in [18] was 11.8 µM (active); in test [19], 18.7 µM (active).

Take `COc1ccc(C2CC(c3ccccc3)=NN2c2ccc(S(N)(=O)=O)cc2)cc1` (stereo not given): the Potency entry in test [1], in [2] and in test [13] was “inactive” each time. In addition, the call in [3] was inactive. The Potency was 11.8 µM (active) in [6]; 23.5 µM (active) in test [10]; 16.6 µM (active) in test [11]; 18.7 µM (active) in test [12]; 18.7 µM (active) in test [14]; 14.8 µM (active) in test [15]. Also, the Potency in test [16] is 23.5 µM (active); in test [17], 14.8 µM (active); in [18], 16.6 µM (active); in [19], 8.33 µM (active).

With `Cc1ccc(Nc2cc(-c3cccc(N4C(=O)c5ccccc5C4=O)c3)ncn2)cc1NS(C)(=O)=O`, the Potency entry in test [1] and in [2] was “inactive” throughout. In addition, the compound was classed as inactive in test [3]. In addition, the Potency in test [9] was 14.8 µM (active); in test [5] it was 26.4 µM (active); in [6], 18.7 µM (active); in test [10] it was 20.9 µM (active); in [12], 18.7 µM (active); in test [8], 4.69 µM (active). Also, the Potency in [14] was 18.7 µM (active); in test [16], 16.6 µM (active); in test [20], 18.7 µM (active); in test [17], 18.7 µM (active); in test [18], 11.8 µM (active).

Turning to `CC(C)NCC(O)COc1cccc2[nH]ccc12` (stereo not given), the Potency result in test [1] and in test [2] was “inactive” in each case. Also, the compound was called inactive in test [3].

With `CCS(=O)(=O)N1CC(CC#N)(n2cc(-c3ncnc4[nH]ccc34)cn2)C1`, the Potency result in test [1], in test [2], in test [10], in test [12], in test [17] and in test [18] was “inactive” in each case. Further, the call in test [3] was inactive. Further, the Potency in test [4] is 16.6 µM (active); in [6], 3.72 µM (active); in test [16], 0.418 µM (active).

With `CN1CCN(CCOc2cc(OC3CCOCC3)c3c(Nc4c(Cl)ccc5c4OCO5)ncnc3c2)CC1`, the Potency entry in test [1] and in test [2] was “inactive” each time. For the same compound, the Potency in test [4] is 18.7 µM (active); in test [9], 23.5 µM (active); in test [6], 18.7 µM (active); in [10], 18.7 µM (active); in test [11], 18.7 µM (active); in [12], 14.8 µM (active). Besides, the Potency in [14] was 23.5 µM (active); in test [15], 20.9 µM (active); in test [16] it was 2.96 µM (active); in test [17], 23.5 µM (active); in [18], 16.6 µM (active); in test [19], 16.6 µM (active).
